From the supplement of paper PMC7184167 come the findings set out here.

Where a name gives a salt, the structure may show the parent alone.

In the test the test system is replication-induced senescent mouse newborn dermal fibroblasts (NBF). The test can be described thus: relative cell viability of senescent cells (fraction); higher = less killing of senescent cells. As to conditions: 1 µM; 3 days. The method, then:
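Replication-induced senescent newborn mouse skin fibroblasts (NBFs) in 24-well plates were treated with a Selleck FDA-approved drug library at 1 µM for 3 days.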
Turning to `C[C@]12CC[C@@H]3c4ccc(O)cc4C[C@@H](CCCCCCCCC[S+]([O-])CCCC(F)(F)C(F)(F)F)[C@H]3[C@@H]1CC[C@@H]2O` (stereo partly specified) [Fulvestrant], the relative cell viability amounted to 0.971.

On to `O=S(=O)(O)CCSSCCS(=O)(=O)O` [Dimesna], for which the relative cell viability was found to be 0.736.

Consider `C[C@@H](Oc1cc(-c2cnn(C3CCNCC3)c2)cnc1N)c1c(Cl)ccc(F)c1Cl`, for which the relative cell viability stood at 0.71. In the case of `CC(C)(C)c1cc(C(C)(C)C)c(NC(=O)c2c[nH]c3ccccc3c2=O)cc1O` [Ivacaftor (VX-770)] it was 0.533; in that of `NS(=O)(=O)c1cc2c(cc1Cl)NCNS2(=O)=O` [Hydrochlorothiazide], 1.07. Under `COc1cccc2c1C(=O)c1c(O)c3c(c(O)c1C2=O)CC(O)(C(=O)CO)CC3OC1CC(N)C(O)C(C)O1` (stereo unspecified) [Doxorubicin (Adriamycin) HCl] stands 0.957. Under `C[N+]1(C)[C@@H]2C[C@@H](OC(=O)C(O)(c3cccs3)c3cccs3)C[C@H]1[C@@H]1O[C@@H]12` [Tiotropium Bromide hydrate] stands 1.07; under `C=C1/C(=C\C=C2/CCC[C@]3(C)[C@@H]([C@H](C)CCCC(C)C)CC[C@@H]23)C[C@@H](O)C[C@@H]1O` [Alfacalcidol], 0.249.

`Nc1nc2c(ncn2COCCO)c(=O)[nH]1` [Aciclovir]: the relative cell viability came to 1.06. In the case of `CC(=O)[C@H]1CC[C@H]2[C@@H]3CCC4=CC(=O)CC[C@]4(C)[C@H]3CC[C@]12C` [Progesterone] it was 0.968.

For the compound `CNC(=C[N+](=O)[O-])NCCSCc1csc(CN(C)C)n1` [Nizatidine], the relative cell viability stood at 0.956. In turn, `O=NN(CCCl)C(=O)NC1CCCCC1` [Lomustine] had a relative cell viability of 1.02. In the case of `CC/C(=C(/CC)c1ccc(O)cc1)c1ccc(O)cc1` [Diethylstilbestrol] it was 1.06; in that of `CC(C(=O)O)c1cccc(C(=O)c2ccccc2)c1` (stereo unspecified) [Ketoprofen], 0.757; in that of `Nc1ccc(S(=O)(=O)Nc2ccccn2)cc1` [Sulfapyridine], 0.951.

As for `CC[C@H]1OC(=O)[C@H](C)[C@@H](O[C@H]2C[C@@](C)(OC)[C@@H](O)[C@H](C)O2)[C@H](C)[C@@H](O[C@@H]2O[C@H](C)C[C@H](N(C)C)[C@H]2O)[C@](C)(O)C[C@@H](C)CN(C)[C@H](C)[C@@H](O)[C@]1(C)O` [Azithromycin], the relative cell viability was 0.879. Under `COc1c(N2C[C@@H]3CCCN[C@@H]3C2)c(F)cc2c(=O)c(C(=O)O)cn(C3CC3)c12` [Moxifloxacin HCl] stands 1.03; under `Nc1nc(F)nc2c1ncn2[C@@H]1O[C@H](CO)[C@@H](O)[C@@H]1O` [Fludarabine], 0.0671; under `CN1C(C(=O)Nc2ccccn2)=C(O)c2ccccc2S1(=O)=O` [Piroxicam], 0.562. In the case of `CC(C)OC(=O)C(C)(C)Oc1ccc(C(=O)c2ccc(Cl)cc2)cc1` [Fenofibrate] it was 1.06. In the case of `COc1nc(N)nc2c1ncn2[C@@H]1O[C@H](CO)[C@@H](O)[C@@H]1O` [Nelarabine] it was 1.08; in that of `COc1cc2ncnc(Nc3ccc(F)c(Cl)c3)c2cc1OCCCN1CCOCC1` [Gefitinib (ZD1839)], 1.01. With `CCOC(=O)[C@H](CCc1ccccc1)N[C@@H](C)C(=O)N1[C@H](C(=O)O)C[C@@H]2CCC[C@@H]21` [Ramipril], the relative cell viability was determined as 0.96. Under `Clc1cccc(Cl)c1NC1=NCCN1` [Clonidine HCl] stands 1.04; under `CC(=O)O[C@H]1C[C@@H]2CC[C@@H]3[C@H](CC[C@@]4(C)[C@H]3C[C@H]([N+]3(C)CCCCC3)[C@@H]4OC(C)=O)[C@@]2(C)C[C@@H]1N1CCCCC1` [Vecuronium Bromide], 1.08. In the case of `CC(C)(C)NC(=O)[C@H]1CC[C@H]2[C@@H]3CC[C@H]4NC(=O)C=C[C@]4(C)[C@H]3CC[C@]12C` [Finasteride] it was 0.942; in that of `O=C(O)c1cccnc1` [Nicotinic Acid], 0.937; in that of `O=c1[nH]cc(F)c(=O)[nH]1` [Fluorouracil (5-Fluoracil, 5-FU)], 0.0476.

With `CCCc1nc(C(C)(C)O)c(C(=O)OCc2oc(=O)oc2C)n1Cc1ccc(-c2ccccc2-c2nnn[nH]2)cc1` [Olmesartan Medoxomil], the relative cell viability worked out at 0.252. `C[C@H]1C[C@@H]2[C@H]([C@@H](O)C[C@@]3(C)[C@H]2CC[C@]3(O)C(=O)CO)[C@@]2(C)C=CC(=O)C=C12` [Methylprednisolone] registered a relative cell viability of 1.09. Under `CO[C@H]1/C=C/O[C@@]2(C)Oc3c(C)c(O)c4c(O)c(c(/C=N/N5CCN(C)CC5)c(O)c4c3C2=O)NC(=O)/C(C)=C\C=C\[C@H](C)[C@H](O)[C@@H](C)[C@@H](O)[C@@H](C)[C@H](OC(C)=O)[C@@H]1C` [Rifampin] stands 1.11.
